Where “and” joins values, the source holds several entries; their conditions need not be identical. Equal values may be shown once. Results filed as inconclusive are left out. A call without a number means that no potency is given here. Values without a mark were called inactive. Calls of active or inactive are those of the source. Calls follow the shape of the dose curve; as a rule, active = well fitted cell-killing curve with a large enough effect in the repeat runs; inconclusive = weak or mixed curves, or effect the other way; inactive = flat fitted curve, though single readings scatter.
Assay: qHTS assay to identify small molecule antagonists of the constitutive androstane receptor (CAR) signaling pathway - cell viability counter screen (AID 1224837); also: nearly all actives have a fitted effect of over 45% in size
Settings: HepG2-CYP2B6-hCAR viability, CellTiter-Fluor, 23 h, co-treated with 50 nM CITCO; series mostly up to 92.4 µM
From the text: National Center for Advancing Translational Sciences [NCATS]
NIH Chemical Genomics Center [NCGC]
U.S. Environmental Protection Agency [EPA]
National Institutes of Environmental Health Sciences [NIEHS]
National Toxicology Program [NTP]
U.S. Food and Drug Administration [FDA]
The constitutive androstane receptor (CAR) is a nuclear receptor which regulates multiple drug metabolizing enzymes (DMEs) and transporters. Activating CAR will generally increase the transcription and subsequent translation of CYP2B6 and CYP3A4. These two DMEs represent about 50% of the drug metabolizing potential in the body. When CAR is deactivated, the metabolizing potential in the body will decrease, subsequently increasing the toxicity in the body or lowering the therapeutic potential of a pro-drug. Recently, there have also been studies performed indicating CARs role in energy metabolism and cancer therapy. Therefore, inhibiting CARs activity could have a potential effect on diabetes and cancer. Identifying environmental toxins and compounds which modulate CAR, through the use of the Tox21 10K compound collection, will be an important step in determining the toxicity and potential therapeutic effects these factors will have on the human body. To differentiate true CAR antagonists from cytotoxic substances, the assay is multiplexed with a cell viability assay.
Tox21 Assay Protocol Summary:
A double-stable (hCAR and CYP2B6-2.2kb) transfected cell line, derived from human hepatoma (HepG2) cells, was utilized for the duration of the quantitative high-throughput screens. The HepG2-CYP2B6-hCAR cells were dispensed at 2500 cells/4 uL/well in 1536-well white solid bottom plates using a Multidrop Combi. After the assay plates were incubated at 37 C/5% CO2 for 4 hrs, 23 nL of compounds at 15 concentrations (from 5-48 columns) or positive control (from 1 to 4 columns) were transferred to the assay plates using a Pintool station. One uL of CITCO (final concentration = 50 nM) was added, using a Flying Reagent Dispenser, inside each well. After a 23 hr incubation period at 37 C/5% CO2, 1 uL of CellTiter-Fluor reagent was added into each well of the assay plates using a Flying Reagent Dispenser. The fluorescence intensity in the plates was then measured using a ViewLux plate reader.
Potency is read from the fitted curve at half-maximal effect.

| Compound | Potency | activity change, negative = cytotoxicity |
| --- | --- | --- |
| CC(C)Br | inactive | – |
| O=[N+]([O-])C(Br)Br | inactive | – |
| CC#C[C@]1(O)CC[C@H]2[C@@H]3C[C@H](C)C4=CC(=O)CC[C@]4(C)[C@H]3CC[C@@]21C | inactive | – |
| CCN(CC)C(=S)S | 13.6 µM (active) and 17.2 µM (active) | – |
| COC(=O)/C=C(\C)OP(=O)(OC)OC | inactive | – |
| CCN1CCC2(CC1)COc1cc3c(cc12)N(C(=O)c1ccc(-c2ccc(-c4nnc(C)o4)cc2C)cc1)CC3 | 50.2 µM (active) | – |
| COc1ccc2c3c1O[C@H]1[C@H](O)CC[C@H]4[C@@H](C2)N(C)CC[C@@]341 | inactive | – |
| S=C=Nc1ccccc1 | inactive | – |
| CCOP(=O)(OCC)Oc1nc(Cl)c(Cl)cc1Cl | inactive | – |
| CCC[CH2][Sn]([CH2]CCC)([O]C(C)=O)[O]C(C)=O | 0.437 µM (active) | – |
| Cc1cc2c3c(c1)C(c1ccccc1)=N[C@@H](NC(=O)c1ccncc1)C(=O)N3CC2 | inactive | – |
| [Cl][Hg][c]1ccccc1 | 4.33 µM (active) | – |
| C=C(C)C(=O)[O][Sn]([CH2]CCC)([CH2]CCC)[CH2]CCC | 0.864 µM (active) | – |
| ClC1(Cl)C2(Cl)C3(Cl)C4(Cl)C(Cl)(Cl)C5(Cl)C3(Cl)C1(Cl)C5(Cl)C24Cl (stereo not given) | inactive | – |
| CC(=O)[O-].CC(=O)[O-].CC(=O)[O-].[Sb+3] | – | -10.2% [at 3.26 µM] |
| CN1C2CCC(C)(C)C1CC(OC(=O)C(O)(c1cccs1)c1cccs1)C2 (stereo not given) | inactive | – |
| CCC[CH2][Sn]([CH2]CCC)([CH2]CCC)[CH2]CCC | 24.3 µM (active) | – |
| Cc1c([N+](=O)[O-])cc2c(c1[N+](=O)[O-])C(C)(C)CC2(C)C | inactive | – |
| Nc1c(Cl)c(Cl)c(Cl)c(Cl)c1Cl | inactive | – |
| Oc1ccc(Cl)c(Cl)c1 | inactive | – |

| Compound | Potency | activity change, negative = cytotoxicity |
| --- | --- | --- |
| O=[N+]([O-])[O-].[Tl+] | inactive | – |
| Clc1ccc(C(Cl)(Cl)Cl)cc1Cl | inactive | – |
| [C-]1=CC=CC1.[Cl][Zr+2][Cl].c1cc[cH-]c1 | inactive | – |
| CC(=O)[O-].CC(=O)[O-].[Co+2] | inactive | – |
| Cc1cc(C2CC2)nc(Nc2ccccc2)n1 | inactive | – |
| CCCCCCCc1ccc(O)cc1 | inactive | – |
| Cc1cnc2c(C(=O)O)c(Cl)ccc2c1 | inactive | – |
| CCC[CH2][Sn]([CH2]CCC)([CH2]CCC)[O][Sn]([CH2]CCC)([CH2]CCC)[CH2]CCC | 0.947 µM (active) | – |
| CNN | inactive | – |
| O=[N+]([O-])c1cc(C(F)(F)F)c(Cl)c([N+](=O)[O-])c1Nc1ncc(C(F)(F)F)cc1Cl | 15.4 µM (active) | – |
| O=S1OCC2C(CO1)C1(Cl)C(Cl)=C(Cl)C2(Cl)C1(Cl)Cl (stereo not given) | inactive | – |
| CCCCn1cc[n+](C)c1.[Cl][Fe-]([Cl])([Cl])[Cl] | inactive | – |
| CC(C)c1c(CN(C)C(C)Cc2ccccc2)n(C)n(-c2ccccc2)c1=O (stereo not given) | inactive | – |
| CC(=O)[O-].CC(=O)[O-].O.O.[Zn+2] | inactive | – |
| O=NN(CCO)CCO | inactive | – |
| O=[N+]([O-])c1ccc(CCl)cc1 | inactive | – |
| O=S(=O)(O)F | inactive | – |
| N#CCCl | inactive | – |
| CC(O)C(=O)[O][Hg][c]1ccccc1 (stereo not given) | 4.86 µM (active) | – |
| C=Cc1cccc(CCl)c1 | inactive | – |

From PubChem BioAssay (Tox21)
